Experimental data as given in PubChem BioAssay.
Calls of active or inactive are those of the source.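 Rule for the calls, unless noted: active = compounds lowering colon cancer cell viability after pretreatment blocking the GSK3B kinase; inactive = the rest.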 Positions of bridges follow the written chain, without caps; N, C: chain ends. Non-standard residues stand in square brackets, D forms with d. Residues, ends and D or L forms follow the SMILES beside them. hArg = N=C(N)NCCCC[C@H](N)C(=O)O; Mpa = O=C(O)CCS

What was measured:
[1] = Wnt pathway potentiators raising nuclear beta-catenin – imaging, WNT3A-conditioned medium, mouse C2C12, NPC library, primary screen (AID 1117326; in the data active = nuclear beta-catenin stimulation mostly above about 4.2%, no sharp cut-off; inactive = mostly below about 10%; note: reference of the scale not given here); details: stronger effect = higher value
[2] = stimulators of insulin release from INS-1E, primary screen, cell-based, 5 mM glucose, NPC library (AID 1117329;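 active = compound raises insulin release from rat beta cells at 5 mM glucose, no numeric limit stated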; note: reference of the scale not given here); details: rat INS-1E insulin secretion, at 10 µM, stronger effect = higher value
[3] = growth inhibition of GSK3B-pretreated HCT116 cells – cell-based, CellTiter-Glo, 0.2 to 20 µM (AID 1117336); details: HCT116 viability after GSK3B inhibitor, at 20 µM, stronger effect = higher value
[4] = inhibition of endothelial tube formation, primary screen, imaging, VEGF stimulated, CD31 staining, tube area, NPC library (AID 1117340;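 active = compound that reduces growth-factor-driven endothelial tube area in a mixed cell culture, no cutoff stated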); details: VEGF-stimulated ADSC/ECFC co-culture, at 10 µM, stronger effect = higher value
[5] = GLP1 release stimulators, primary, NCI-H716, NPC library (AID 1117341;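 active = compound raises GLP1 secretion from the human gut endocrine cells, with no numeric limit stated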; note: reference of the scale not given here); details: NCI-H716 cells, at 10 µM, stronger effect = higher value
[6] = HCT116 colon cancer cell growth inhibition, primary screen, CellTiter-Glo luminescence, NPC library (AID 1117342;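 active = compounds that lower survival of HCT116 colon cancer cells in the luminescence readout, no numeric limit stated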); details: at 20 µM (top of the series)
[7] = reduced SW480 viability measured with CellTiter-Glo, NPC library, primary (AID 1117343;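 active = compounds that lower viability of the colon cancer cells in the luminescence readout, with no numeric limit stated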); details: CellTiter-Glo luminescence; at 20 µM (top of the series)
[8] = NPC library primary testing for decreased DLD-1 cell viability via CellTiter-Glo (AID 1117346;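 active = compounds that lower survival of DLD-1 colon cancer cells in the luminescence readout, no cutoff given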); details: DLD-1 viability, CellTiter-Glo luminescence; at 20 µM (top of the series)

| SMILES | nuclear beta-catenin stimulation ([1]; at 10 µM) | nuclear beta-catenin stimulation ([1]; stimulation, at 2 µM) | insulin secretion stimulation [2] | viability decrease [3] | tube area decrease [4] | GLP1 secretion stimulation [5] | inhibition of viability [6] | viability decrease (inhibition) [7] | viability decrease (inhibition) [8] |
| --- | --- | --- | --- | --- | --- | --- | --- | --- | --- |
| O=C(Nc1ccc(Cl)cc1)Nc1ccc(Cl)c(Cl)c1 | 35.1% (inactive) | 0.3% | -3.4% (inactive) | 92.2% (active) | 103% (active) | -3.2% (inactive) | 84.6% (active) | 116% (active) | 94.1% (active) |
| CC[C@@]1(O)C(=O)OCc2c1cc1n(c2=O)Cc2c-1nc1ccccc1c2/C=N/OC(C)(C)C | 38.7% (active) | 59.7% | 2.9% (inactive) | -17.1% (active) | 59.9% (active) | 14.3% (inactive) | 35% (active) | 64.5% (active) | 76.5% (active) |
| O=C(OCCN1CCOCC1)c1cccnc1Nc1cccc(C(F)(F)F)c1 | 1.2% (inactive) | -0.8% | -0.1% (inactive) | 42% (inactive) | 8.9% (inactive) | 3.6% (inactive) | 55.9% (active) | 62.3% (active) | 28.3% (inactive) |
| CO[C@@]1(NC(=O)CSC[C@@H](N)C(=O)O)C(=O)N2C(C(=O)O)=C(CSc3nnnn3C)CS[C@@H]21 | 0.6% (inactive) | -1.7% | 2.6% (inactive) | 4.5% (inactive) | -11.8% (inactive) | -0.5% (inactive) | -0.6% (inactive) | -15.3% (inactive) | 3.1% (inactive) |
| CC(=O)OC[C@H]1O[C@@H](n2ncc(=O)[nH]c2=O)[C@H](OC(C)=O)[C@@H]1OC(C)=O | 14% (inactive) | 2.3% | 1.7% (inactive) | 47.3% (active) | 47.8% (active) | -0.6% (inactive) | 16.2% (inactive) | 26% (inactive) | -5.9% (inactive) |
| CC1(C)S[C@@H]2[C@H](NC(=O)C(c3ccccc3)S(=O)(=O)O)C(=O)N2[C@H]1C(=O)O (some centres undefined) | 1.3% (inactive) | 1.4% | -0.05% (inactive) | 5.8% (inactive) | -2.3% (inactive) | 3.6% (inactive) | 1.3% (inactive) | -0.2% (inactive) | -1.8% (inactive) |
| CC(=O)Nc1ccc(OCCOCCOc2ccc(NC(C)=O)cc2)cc1 | 0.3% (inactive) | 0.3% | -2.6% (inactive) | 0.7% (inactive) | -0.3% (inactive) | -1.2% (inactive) | -3.5% (inactive) | 11.3% (inactive) | -8.2% (inactive) |
| CC(C)=CCC/C(C)=C/CC/C(C)=C/C(=O)OCC(=O)[C@@]1(O)CC[C@H]2[C@@H]3CCC4=CC(=O)C=C[C@]4(C)[C@H]3[C@@H](O)C[C@@]21C | -1% (inactive) | 0% | -2% (inactive) | 92.3% (active) | 107% (active) | -0.8% (inactive) | 98.2% (active) | 86.2% (active) | 88.5% (active) |
| CC(=O)OC(C)OC(=O)C(C)c1ccc(-c2ccccc2)c(F)c1 (centres undefined) | 3.1% (inactive) | 0.3% | 0.5% (inactive) | -2.95% (inactive) | -36.8% (inactive) | -1.1% (inactive) | 8.9% (inactive) | 4.6% (inactive) | -3.05% (inactive) |
| CO/N=C(/C(=O)N[C@@H]1C(=O)N2C(C(=O)OCOC(=O)C(C)(C)C)=C(C)CS[C@H]12)c1csc(N)n1 | 1% (inactive) | -2% | 5.9% (inactive) | 7.7% (inactive) | -11.2% (inactive) | -21% (inactive) | 0.6% (inactive) | 15% (inactive) | -8.3% (inactive) |
| Cc1ccc(/C=N/n2c(-c3ccccc3)csc2=S)cc1 | 1.7% (inactive) | -0.8% | 5% (inactive) | 50.3% (active) | 18.4% (inactive) | 0.3% (inactive) | 16.7% (inactive) | 56% (active) | 37.1% (inactive) |
| CCCCOC(=O)CCCCCCCCC(=O)OCCCC | 1.4% (inactive) | 1% | 2.4% (inactive) | 10.4% (inactive) | 3.7% (inactive) | 1.9% (inactive) | 13.3% (inactive) | -9.1% (inactive) | 7.6% (inactive) |
| CCCCCC=CCC=CCCCCCCCC(=O)OCC | 1.6% (inactive) | -0.5% | -1.8% (inactive) | -40% (inactive) | 7.8% (inactive) | 8.5% (inactive) | 17.5% (inactive) | 30.9% (inactive) | 54.5% (active) |
| Nc1nc(-c2ccccc2)c(Br)c(=O)[nH]1 | 3.6% (inactive) | 2.1% | -0.7% (inactive) | -50.3% (inactive) | 17% (inactive) | 3.9% (inactive) | -10.9% (inactive) | 11.9% (inactive) | 0.7% (inactive) |
| CCCCN=C(N)N=C(N)N | 2.9% (inactive) | 0.9% | -1.1% (inactive) | -10.8% (inactive) | 3.5% (inactive) | 2.1% (inactive) | 3.4% (inactive) | 54.5% (active) | -0.2% (inactive) |
| NC(=O)[C@@H]1CSSCCC(=O)N[C@@H](CCCCN=C(N)N)C(=O)NCC(=O)N[C@@H](CC(=O)O)C(=O)N[C@@H](Cc2c[nH]c3ccccc23)C(=O)N2CCC[C@H]2C(=O)N1 ([Mpa][hArg]GDWPC-NH2; disulfide 1-7) | 3.6% (inactive) | 5.8% | 3.95% (inactive) | 19.6% (inactive) | 79.4% (active) | -2.7% (inactive) | 9.3% (inactive) | 0.7% (inactive) | 0.2% (inactive) |

| SMILES | nuclear beta-catenin stimulation ([1]; at 10 µM) | nuclear beta-catenin stimulation ([1]; stimulation, at 2 µM) | insulin secretion stimulation [2] | viability decrease [3] | tube area decrease [4] | GLP1 secretion stimulation [5] | inhibition of viability [6] | viability decrease (inhibition) [7] | viability decrease (inhibition) [8] |
| --- | --- | --- | --- | --- | --- | --- | --- | --- | --- |
| O=C(O)CCC(=O)C(=O)O | -1.7% (inactive) | -0.1% | -2.2% (inactive) | 0.1% (inactive) | -17.8% (inactive) | -1.6% (inactive) | -1.4% (inactive) | 2.9% (inactive) | -7.5% (inactive) |
| Oc1cccc(-c2c3nc(c(-c4cccc(O)c4)c4ccc([nH]4)c(-c4cccc(O)c4)c4nc(c(-c5cccc(O)c5)c5ccc2[nH]5)CC4)C=C3)c1 | 24.3% (inactive) | -1.7% | -1.15% (inactive) | 95.2% (active) | -79.5% (inactive) | 13.6% (inactive) | 109% (active) | 141% (active) | 95.7% (active) |
| Nc1ncnc2c1ncn2Cc1c(F)cccc1Cl | -0.7% (inactive) | -2.1% | 4.3% (inactive) | -7.4% (inactive) | -5% (inactive) | 1.9% (inactive) | 9.7% (inactive) | -2.4% (inactive) | -2% (inactive) |
| CCCCCCCCCCCCCCCC(=O)OC(C)C | 0.6% (inactive) | 1.3% | 2.3% (inactive) | -9.5% (inactive) | -17.7% (inactive) | -1.2% (inactive) | 3.07% (inactive) | -0.2% (inactive) | -1.5% (inactive) |
| Cc1c(Cn2ccnc2)c2ccccc2n1CCC(=O)O | 0.7% (inactive) | 2.7% | -0.1% (inactive) | 108% (active) | -6.9% (inactive) | -1.3% (inactive) | 103% (active) | 79.6% (active) | 60.9% (active) |
| CCCN(CCc1cccs1)[C@H]1CCc2c(O)cccc2C1 | 0.6% (inactive) | -2.2% | 8.95% (inactive) | 48.4% (inactive) | 0.6% (inactive) | 2.4% (inactive) | 65.2% (active) | 30.3% (inactive) | 9.7% (inactive) |
| Cc1cc(C)c(NC(=O)CN(CC(=O)O)CC(=O)O)c(C)c1Br | 1.9% (inactive) | 0.6% | 0.25% (inactive) | 29.2% (inactive) | -4.1% (inactive) | -3.7% (inactive) | 13.3% (inactive) | 4.7% (inactive) | -14.9% (inactive) |
| CN1CCC[C@@H]1c1cccnc1 | -0.7% (inactive) | 1.5% | 1.5% (inactive) | -2.3% (inactive) | 12.5% (inactive) | 3.1% (inactive) | -5.8% (inactive) | 25.8% (inactive) | -23.3% (inactive) |
| CCOc1ccc(NS(=O)(=O)c2ccc(N)cc2)nn1 | -0.3% (inactive) | 0.4% | -0.2% (inactive) | 1.55% (inactive) | -25.2% (inactive) | 2.6% (inactive) | -1.7% (inactive) | 29.4% (inactive) | 4.15% (inactive) |
| CN1CC(=O)NC1=N | -0.7% (inactive) | 1.5% | 4.1% (inactive) | -24% (inactive) | 21.3% (inactive) | 0.9% (inactive) | -3.43% (inactive) | -155% (inactive) | -6.6% (inactive) |
| Cc1nc2n(c(=O)c1CCN1CCC(C(=O)c3ccc(F)cc3)CC1)CCS2 | 0.2% (inactive) | -0.8% | 0.2% (inactive) | 38% (inactive) | 14.8% (inactive) | 5.4% (inactive) | 67.6% (active) | 29.6% (inactive) | 33.5% (inactive) |
| CC(=O)Nc1ccc(S(=O)(=O)Nc2cc(C)on2)cc1 | 1.7% (inactive) | 0.3% | 0.5% (inactive) | -7% (inactive) | -15.5% (inactive) | 0.1% (inactive) | 0.8% (inactive) | -14.4% (inactive) | 2% (inactive) |
| O=C1Nc2cc(Cl)ccc2Oc2ccccc21 | 0% (inactive) | -0.5% | -0.2% (inactive) | 55.1% (active) | 17.8% (inactive) | -0.4% (inactive) | 10.7% (inactive) | -6.3% (inactive) | -57.3% (inactive) |
| COc1ccc(C=CC(=O)O)cc1 | -1.4% (inactive) | 0% | 1% (inactive) | -39% (inactive) | 4.7% (inactive) | -4.2% (inactive) | 2.2% (inactive) | -6.4% (inactive) | -5.9% (inactive) |
| C[C@@H]1CCC[C@H](C)N1CCCC(O)(c1ccccc1)c1ccccn1 (some centres undefined) | 1% (inactive) | 0% | 2.6% (inactive) | -50.8% (inactive) | 12.8% (inactive) | 1.3% (inactive) | -3.7% (inactive) | 14.7% (inactive) | -14.8% (inactive) |
